Experiment [1] can be described thus: NCI Yeast Anticancer Drug Screen. Data for the rad50 strain (AID 155).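 Note: 0% = growth of vehicle-only cultures of the same strain.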 The note with it: S. cerevisiae rad50 strain growth inhibition, stronger effect = higher value. The method in brief:
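Compounds were tested on a yeast strain with an engineered DNA damage repair alteration; the reported value is growth inhibition normalised to vehicle treatment.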

The nature of experiment [2]: NCI Yeast Anticancer Drug Screen. Data for the mec2-1 strain (AID 157). The settings on record: S. cerevisiae mec2-1 strain, stronger effect = higher value. The method in brief:
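Strain: mec2-1 (DNA repair/cell cycle alteration). Compound exposure, then growth measured; inhibition expressed relative to vehicle.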

Experiment [3] is described as follows: NCI Yeast Anticancer Drug Screen. Data for the sgs1 mgt1 strain (AID 161).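 Note: 0% = growth of cultures given vehicle only.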 The settings on record: S. cerevisiae sgs1 mgt1 strain, stronger effect = higher value. The method in brief:
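Mutant yeast exposed to compound; growth scored against vehicle-only wells.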

The nature of experiment [4]: NCI Yeast Anticancer Drug Screen. Data for the cln2 rad14 strain (AID 165).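 Note: 0% = growth equal to vehicle treated cultures.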 The settings on record: S. cerevisiae cln2 rad14 strain, stronger effect = higher value. The method in brief:
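Compounds are applied to the cln2 rad14 yeast strain, and growth is then compared with that of vehicle-treated cultures to give inhibition.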

The nature of experiment [5]: NCI Yeast Anticancer Drug Screen. Data for the bub3 strain (AID 167). The note with it: S. cerevisiae bub3 mutant strain, stronger effect = higher value. Summed up:
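Growth of a checkpoint-deficient yeast mutant is measured after compound exposure. Values represent inhibition relative to vehicle.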

Experiment [6] in a line: NCI Yeast Anticancer Drug Screen. Data for the mlh1 rad18 strain (AID 175). The settings on record: S. cerevisiae mlh1 rad18 strain growth inhibition, stronger effect = higher value. The method in brief: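 Read-out is yeast growth inhibition, calculated against vehicle-only controls. The compound was applied to a strain engineered with DNA damage repair alterations.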
[7] abbreviates: at 5.0 µM (retest, dose inferred, filed as 0.5).
Setting [8] is: at 50.0 µM (retest, dose inferred, filed as 5.0).

The panel holds about 79,000 compounds, 15% with a hit somewhere; the sample as a whole holds those more often. Unmarked numbers belong to inactive results. The source made the active and inactive calls. Cut-off read from the data, not from the text of the source: active = growth inhibition above about 70%; inactive = the rest.

In the case of `CC1(C)CC(=O)C2=C(C1)Nc1ccccc1CC2c1c[nH]c2ccccc12` (configuration not stated), the growth inhibition in experiment [1] (setting [7]) was -6%; in experiment [1] (setting [8]) it was 77% (active); in experiment [1] (at 50.0 µM), -7.2%; in experiment [2] (setting [7]), -1%; in experiment [2] (setting [8]), 85% (active); in experiment [2] (at 50.0 µM), 3.35%. The growth inhibition in experiment [3] (setting [7]) was -8%; in experiment [3] (setting [8]), 68%; in experiment [3] (at 50.0 µM), 5.35%; in experiment [4] (setting [7]), -62%; in experiment [4] (setting [8]), 82% (active); in experiment [4] (at 50.0 µM) it was 52.2%. Further, the growth inhibition in experiment [5] (setting [7]) is -4%; in experiment [5] (setting [8]), 68%; in experiment [5] (at 50.0 µM) it was 10.8%; in experiment [6] (setting [7]), 0%; in experiment [6] (setting [8]), 84% (active); in experiment [6] (at 50.0 µM), 0%.
Turning to `NC(=O)N/N=C1/CC2CCCCC2c2ccccc21` (configuration not stated), the growth inhibition in experiment [1] (setting [7]) is 12%; in experiment [1] (setting [8]), 92% (active); in experiment [1] (at 50.0 µM) it was 67.8%; in experiment [2] (setting [7]), -4%; in experiment [2] (setting [8]), 86% (active); in experiment [2] (at 50.0 µM) it was 13%. In addition, the growth inhibition was -2% in experiment [3] (setting [7]); 66% in experiment [3] (setting [8]); 58% in experiment [3] (at 50.0 µM); 0% in experiment [4] (setting [7]); 69% in experiment [4] (setting [8]); 19.2% in experiment [4] (at 50.0 µM). Besides, the growth inhibition is 0% in experiment [5] (setting [7]); 94% (active) in experiment [5] (setting [8]); 86.2% (active) in experiment [5] (at 50.0 µM); -6% in experiment [6] (setting [7]); 94% (active) in experiment [6] (setting [8]); 23.5% in experiment [6] (at 50.0 µM).
As for `CSc1cc(Cl)c(C)cc1S(=O)(=O)NC(=O)Nc1ccc(Cl)cc1`, the growth inhibition in experiment [1] (setting [7]) is 25%; in experiment [1] (setting [8]) it was 97% (active); in experiment [1] (at 50.0 µM), 99.1% (active); in experiment [2] (setting [7]), 34%; in experiment [2] (setting [8]) it was 99% (active); in experiment [2] (at 50.0 µM), 99% (active). Further, the growth inhibition in experiment [3] (setting [7]) was 24%; in experiment [3] (setting [8]) it was 97% (active); in experiment [3] (at 50.0 µM), 99.5% (active); in experiment [4] (setting [7]) it was 45%; in experiment [4] (setting [8]), 97% (active); in experiment [4] (at 50.0 µM), 98.7% (active). Further, the growth inhibition in experiment [5] (setting [7]) was 35%; in experiment [5] (setting [8]), 98% (active); in experiment [5] (at 50.0 µM), 98.5% (active); in experiment [6] (setting [7]), 29%; in experiment [6] (setting [8]) it was 99% (active); in experiment [6] (at 50.0 µM), 99.3% (active).
As to `Cc1ccc(S(=O)(=O)OC2C(C)OCOC(C)C2OS(=O)(=O)c2ccc(C)cc2)cc1` (configuration not stated), the growth inhibition is 1% in experiment [1] (setting [7]); 0% in experiment [1] (setting [8]); 24.6% in experiment [1] (at 50.0 µM); -2% in experiment [2] (setting [7]); -1% in experiment [2] (setting [8]); 11.9% in experiment [2] (at 50.0 µM). Besides, the growth inhibition is -2% in experiment [3] (setting [7]); -17% in experiment [3] (setting [8]); 5.9% in experiment [3] (at 50.0 µM); 0% in experiment [4] (setting [7]); -12% in experiment [4] (setting [8]); 16.6% in experiment [4] (at 50.0 µM). Moreover, the growth inhibition in experiment [5] (setting [7]) is 2%; in experiment [5] (setting [8]), 15%; in experiment [5] (at 50.0 µM), 93% (active); in experiment [6] (setting [7]), 1%; in experiment [6] (setting [8]), 1%; in experiment [6] (at 50.0 µM), -3.85%.
On to `N#CNc1nc(N)c(-c2ccc(Cl)cc2)c(C(=O)Nc2ccc(Cl)c(Cl)c2)n1`, for which the growth inhibition was -1% in experiment [1] (setting [7]); 1% in experiment [1] (setting [8]); -5.15% in experiment [1] (at 50.0 µM); -3% in experiment [2] (setting [7]); -2% in experiment [2] (setting [8]); 14% in experiment [2] (at 50.0 µM). The growth inhibition in experiment [3] (setting [7]) was -2%; in experiment [3] (setting [8]), 4%; in experiment [3] (at 50.0 µM), -8%; in experiment [4] (setting [7]), -4%; in experiment [4] (setting [8]), 1%; in experiment [4] (at 50.0 µM), -6.6%. For the same compound, the growth inhibition in experiment [5] (setting [7]) is -2%; in experiment [5] (setting [8]), 1%; in experiment [5] (at 50.0 µM), 4.2%; in experiment [6] (setting [7]), -1%; in experiment [6] (setting [8]), -2%; in experiment [6] (at 50.0 µM), -22.4%.
In the case of `CN(NC(=O)CC(=O)NN(C)C(=S)c1ccccc1)C(=S)c1ccccc1`, the growth inhibition in experiment [1] (setting [7]) is 76% (active); in experiment [1] (setting [8]), 84% (active); in experiment [1] (at 50.0 µM), 68.5%; in experiment [2] (setting [7]) it was 81% (active); in experiment [2] (setting [8]), 87% (active); in experiment [2] (at 50.0 µM), 80% (active). For the same compound, the growth inhibition was 96% (active) in experiment [3] (setting [7]); 87% (active) in experiment [3] (setting [8]); 91.7% (active) in experiment [3] (at 50.0 µM); 60% in experiment [4] (setting [7]); 69% in experiment [4] (setting [8]); 73.8% (active) in experiment [4] (at 50.0 µM). Besides, the growth inhibition was 54% in experiment [5] (setting [7]); 73% (active) in experiment [5] (setting [8]); 76% (active) in experiment [5] (at 50.0 µM); 78% (active) in experiment [6] (setting [7]); 76% (active) in experiment [6] (setting [8]); 84.2% (active) in experiment [6] (at 50.0 µM).
On to `O=C(c1ccc(O)c(Br)c1)c1cc(Br)ccc1O`, for which the growth inhibition in experiment [1] (setting [7]) is 66%; in experiment [1] (setting [8]) it was 98% (active); in experiment [1] (at 50.0 µM) it was 95.7% (active); in experiment [2] (setting [7]), 77% (active); in experiment [2] (setting [8]), 98% (active); in experiment [2] (at 50.0 µM), 96.9% (active). For the same compound, the growth inhibition was 73% (active) in experiment [3] (setting [7]); 98% (active) in experiment [3] (setting [8]); 97.8% (active) in experiment [3] (at 50.0 µM); 86% (active) in experiment [4] (setting [7]); 99% (active) in experiment [4] (setting [8]); 95.3% (active) in experiment [4] (at 50.0 µM). Besides, the growth inhibition is 85% (active) in experiment [5] (setting [7]); 97% (active) in experiment [5] (setting [8]); 96% (active) in experiment [5] (at 50.0 µM); 78% (active) in experiment [6] (setting [7]); 98% (active) in experiment [6] (setting [8]); 95.9% (active) in experiment [6] (at 50.0 µM).
As for `Cc1ccc(C)c(C(=O)/C=C/C(=O)O)c1`, the growth inhibition in experiment [1] (setting [7]) was 29%; in experiment [1] (setting [8]), 100% (active); in experiment [1] (at 50.0 µM), 52.5%; in experiment [2] (setting [7]) it was 22%; in experiment [2] (setting [8]), 99% (active); in experiment [2] (at 50.0 µM) it was 70.7% (active). For the same compound, the growth inhibition in experiment [3] (setting [7]) was 32%; in experiment [3] (setting [8]) it was 100% (active); in experiment [3] (at 50.0 µM), 61.5%; in experiment [4] (setting [7]), 15%; in experiment [4] (setting [8]), 99% (active); in experiment [4] (at 50.0 µM), 40.6%. The growth inhibition was 27% in experiment [5] (setting [7]); 98% (active) in experiment [5] (setting [8]); 64.1% in experiment [5] (at 50.0 µM); 42% in experiment [6] (setting [7]); 98% (active) in experiment [6] (setting [8]); 65.1% in experiment [6] (at 50.0 µM).
As for `CCN(CC)C(C)(C)C(=O)/C=C/c1ccc(Cl)cc1`, the growth inhibition was -5% in experiment [1] (setting [7]); 69% in experiment [1] (setting [8]); 2.2% in experiment [1] (at 50.0 µM); -15% in experiment [2] (setting [7]); 28% in experiment [2] (setting [8]); 4.8% in experiment [2] (at 50.0 µM). In addition, the growth inhibition in experiment [3] (setting [7]) was 24%; in experiment [3] (setting [8]), 87% (active); in experiment [3] (at 50.0 µM) it was 24.9%; in experiment [4] (setting [7]), -9%; in experiment [4] (setting [8]) it was 26%; in experiment [4] (at 50.0 µM), -5%. Moreover, the growth inhibition in experiment [5] (setting [7]) is 1%; in experiment [5] (setting [8]), 82% (active); in experiment [5] (at 50.0 µM), 54.5%; in experiment [6] (setting [7]), 46%; in experiment [6] (setting [8]) it was 94% (active); in experiment [6] (at 50.0 µM), 19.7%.
